# Test results taken from PubChem BioAssay (NCATS).
# Records with an inconclusive call do not appear. A call without a number means that no potency is given here. Unmarked numbers belong to inactive results. The source made the active and inactive calls. Calls come from the whole dose curve; as a rule, active = well fitted curve in the direction sought with a large enough effect; inconclusive = small, poorly fitted or top-dose-only effect, or another doubt; inactive = no such curve, though single readings can be large; an effect the other way counts as inactive or inconclusive.
# Assays:
# [1] = Quantitative highthroughput screen to assess conditional lethalithy of NOMO1 cells grown in RPMI1640 with untreated serum (RPMI+s) (AID 1963876); note: nearly all actives have a fitted effect of over 35% in size; note: potency is the fitted concentration of half-maximal effect
# Summary of the method: (§1)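 Each medium arm—HPLM with 10% dialyzed FBS, or RPMI1640 with 5 mM glucose and 10% untreated or dialyzed FBS—was screened against an 11-point, 3-fold compound titration for 48 h at 37 °C, with CellTiter-Glo luminescence as endpoint.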
# [2] = Quantitative highthroughput screen to assess conditional lethalithy of NOMO1 cells grown in RPMI1640 with dialyzed fetal bovine serum (RPMI+ds) (AID 1963877); note: nearly all actives have a fitted effect of over 30% in size; note: potency is the fitted concentration of half-maximal effect; for viability: series mostly up to about 46 µM
# Summary of the method: as §1
# [3] = Quantitative highthroughput screen to assess conditional lethalithy of P12 Ichikawa cells grown in Human Plasma-Like Medium with dialyzed fetal bovine serum (HPLM+ds) (AID 1963879); conditions: Potency: viability; note: nearly all actives have a fitted effect of over 35% in size; note: potency is the fitted concentration of half-maximal effect; for viability: series mostly up to about 46 µM
# Summary of the method: as §1
# [4] = Quantitative highthroughput screen to assess conditional lethalithy of P12 Ichikawa cells grown in RPMI1640 with dialyzed fetal bovine serum (RPMI+ds) (AID 1963880); conditions: Potency: P12-Ichikawa viability; note: nearly all actives have a fitted effect of over 35% in size; note: potency is the fitted concentration of half-maximal effect
# Summary of the method: as §1
# [5] = Quantitative highthroughput screen to assess conditional lethalithy of SEM cells grown in Human Plasma-Like Medium with dialyzed fetal bovine serum (HPLM+ds) (AID 1963882); note: nearly all actives have a fitted effect of over 35% in size; note: potency is the fitted concentration of half-maximal effect; for viability: series mostly up to about 46 µM
# Summary of the method: as §1
# [6] = Quantitative highthroughput screen to assess conditional lethalithy of SEM cells grown in RPMI1640 with unreated serum (RPMI+s) (AID 1963883); note: nearly all actives have a fitted effect of over 35% in size; note: potency is the fitted concentration of half-maximal effect
# Summary of the method: as §1
# [7] = Quantitative highthroughput screen to assess conditional lethalithy of SEM cells grown in RPMI1640 with dialyzed fetal bovine serum (RPMI+ds) (AID 1963884); note: nearly all actives have a fitted effect of over 35% in size; note: potency is the fitted concentration of half-maximal effect; for viability: series mostly up to about 46 µM
# Summary of the method: as §1
# [8] = Quantitative highthroughput screen to assess conditional lethalithy of P12 Ichikawa cells grown in RPMI1640 with untreated serum (RPMI+s) (AID 1963881); conditions: Potency: viability; note: nearly all actives have a fitted effect of over 35% in size; note: potency is the fitted concentration of half-maximal effect; for viability: series mostly up to about 46 µM
# Summary of the method: as §1
# [9] = Cellular viability qHTS for adrenocortical cancer (ACC) cell line SW-13 (AID 1963989); conditions: SW-13 ACC cells viability, CellTiter-Glo, 48 h; activity (max response): stronger effect = lower value;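 note: cells grown in serum-free medium with ITS supplement; nearly all actives have a fitted effect of over 65% in size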
# Summary of the method: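 Luminescent ATP read-out (CellTiter-Glo, 20 min at room temperature) measured metabolically competent SW-13 cells after 48 h compound treatment. Final concentrations spanned up to 46 uM; bortezomib served as positive control.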
# [10] = Cellular viability qHTS for adrenocortical cancer (ACC) cell line NCI-H295R (AID 1963990); note: nearly all actives have a fitted effect of over 60% in size; note: potency is the fitted concentration of half-maximal effect
# Summary of the method: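 IC50 and maximal efficacy derive from four-parameter logistic modelling of titration curves, with reads scaled between DMSO-only wells (0%) and doxorubicin hydrochloride (100% inhibition). Compounds spanned up to 46 uM over 48 h.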
# [11] = Quantitative highthroughput screen to assess conditional lethalithy of NOMO1 cells grown in Human Plasma-Like Medium with dialyzed fetal bovine serum (HPLM+ds) (AID 1963878); note: nearly all actives have a fitted effect of over 35% in size
# Summary of the method: as §1
smiles,measurement,setting,value
O=C(C1CC1)N1CC[C@@H](Cn2c(-c3ccc(-c4ccc5occc5c4)cc3)nc3cnccc32)C1,Potency,[1],inactive
same,Potency,[2],inactive
same,Potency,[3],inactive
same,Potency,[4],inactive
same,Potency,[5],inactive
same,Potency,[6],inactive
same,Potency,[7],inactive
CC(C)(N)C(=O)N[C@H](COCc1ccccc1)C(=O)N1CCC2(CC1)CN(S(C)(=O)=O)c1ccccc12,Potency,[1],inactive
same,Potency,[2],10.5 µM (active)
same,Potency,[4],23.5 µM (active)
same,Potency,[8],26.4 µM (active)
same,activity (max response),[9],-9.29%
same,Potency,[10],inactive
Cc1cccc(C=NNc2cc(N3CCOCC3)nc(OCCc3ccccn3)n2)c1,Potency,[1],2.09 µM (active)
same,Potency,[2],1.05 µM (active)
same,Potency,[6],11.8 µM (active)
same,Potency,[7],14.8 µM (active)
Cc1cncc2cccc(S(=O)(=O)N3CCCN(C(=O)CN)C[C@@H]3C)c12,Potency,[1],5.9 µM (active)
same,Potency,[2],4.18 µM (active)
same,Potency,[3],5.26 µM (active)
same,Potency,[4],6.62 µM (active)
same,Potency,[8],6.62 µM (active)
same,Potency,[6],5.26 µM (active)
same,activity (max response),[9],-18.3%
same,Potency,[10],inactive
CCC(=O)O[C@]1(C(=O)CO)CC[C@H]2[C@@H]3CCC4=CC(=O)CC[C@]4(C)[C@@H]3CC[C@@]21C,Potency,[1],inactive
same,Potency,[2],10.5 µM (active)
same,Potency,[7],1.18 µM (active)
COc1ccc(-c2oc3c(CC=C(C)C)c(OC4O[C@H](CO)[C@@H](O)[C@H](O)[C@@H]4O)cc(O)c3c(=O)c2OC2O[C@@H](C)[C@H](O)[C@@H](O)[C@@H]2O)cc1 (stereo partly drawn),Potency,[1],inactive
same,Potency,[2],inactive
same,Potency,[5],18.7 µM (active)
same,Potency,[6],13.2 µM (active)
same,Potency,[7],18.7 µM (active)
CC(=O)N[C@H]1[C@@H]([C@H](O)[C@H](O)CO)OC(C(=O)O)=C[C@@H]1N=C(N)N,Potency,[1],inactive
same,Potency,[2],inactive
same,Potency,[4],inactive
same,Potency,[5],inactive
CC(C)(C)OC(=O)CN(Cc1ccc(Cl)cc1)Cc1ccc([N+](=O)[O-])s1,Potency,[1],inactive
same,Potency,[2],inactive
same,Potency,[8],inactive
same,activity (max response),[9],-11.1%
same,Potency,[10],inactive
CC1(C)[C@H](O[C@H]2O[C@H](C(=O)O)[C@@H](O)[C@H](O)[C@H]2O[C@@H]2O[C@H](C(=O)O)[C@@H](O)[C@H](O)[C@H]2O)CC[C@@]2(C)[C@H]1CC[C@]1(C)[C@H]2C(=O)C=C2[C@H]3C[C@@](C)(C(=O)O)CC[C@]3(C)CC[C@]21C,Potency,[1],inactive
same,Potency,[2],inactive
same,Potency,[3],inactive
same,Potency,[4],inactive
same,Potency,[5],inactive
same,Potency,[6],inactive
same,Potency,[7],inactive
O=C1c2ccccc2-c2n[nH]c3cccc1c23,Potency,[1],14.8 µM (active)
same,Potency,[2],23.5 µM (active)
same,Potency,[3],14.8 µM (active)
same,Potency,[4],16.6 µM (active)
same,Potency,[8],16.6 µM (active)
same,activity (max response),[9],-13.1%
C=C1C[C@@]2(O)O[C@@]3(C[C@H]2C(C)C)[C@H](C)CC[C@H]13,Potency,[1],inactive
same,Potency,[2],inactive
same,Potency,[3],inactive
same,Potency,[4],inactive
same,Potency,[5],inactive
same,Potency,[7],inactive
Nc1nc2ccc(OC(F)(F)F)cc2s1,Potency,[1],inactive
same,Potency,[2],inactive
same,Potency,[5],inactive
same,Potency,[10],20 µM (active)
CC[C@H](NC(=O)[C@H](C)NC)C(=O)N1C[C@@H](O)C[C@H]1Cc1c(-c2[nH]c3cc(F)ccc3c2C[C@H]2C[C@H](O)CN2C(=O)[C@H](CC)NC(=O)[C@H](C)NC)[nH]c2cc(F)ccc12,Potency,[1],0.935 µM (active)
same,Potency,[2],2.35 µM (active)
same,Potency,[3],2.96 µM (active)
same,Potency,[8],3.32 µM (active)
same,Potency,[5],inactive
CC=CCC=CCCC(=O)[C@H]1O[C@@H]1C(N)=O,Potency,[1],inactive
same,Potency,[2],inactive
same,Potency,[4],inactive
same,Potency,[8],inactive
OC[C@H]1O[C@@H](O[C@H]2[C@@H](O)[C@@](O)(CO)O[C@@H]2CO)[C@H](O)[C@@H](O)[C@@H]1O,Potency,[1],inactive
same,Potency,[2],inactive
same,Potency,[6],inactive
same,Potency,[7],inactive
CC(=O)OCC(=O)[C@@]1(O)[C@H](C)C[C@H]2[C@@H]3C=C(C)C4=Cc5c(cnn5-c5ccccc5)C[C@]4(C)[C@@H]3[C@@H](O)C[C@@]21C,Potency,[1],inactive
same,Potency,[2],inactive
same,Potency,[7],0.0148 µM (active)
same,activity (max response),[9],3.11%
same,Potency,[10],25.1 µM (active)
N#Cc1ccc(NC(=O)Nc2ccccc2Br)c2n[nH]nc12,Potency,[1],inactive
same,Potency,[2],inactive
same,Potency,[4],inactive
same,Potency,[5],inactive
same,Potency,[6],inactive
same,Potency,[7],inactive
same,activity (max response),[9],-2.82%
same,Potency,[10],inactive
NCc1c[nH]c(=S)n1[C@H]1CCc2c(F)cc(F)cc2C1,Potency,[1],inactive
same,Potency,[2],inactive
same,Potency,[3],inactive
same,Potency,[8],inactive
same,Potency,[10],inactive
O=C(O)c1ccc(O)c2ncc(N3CCOCC3)cc12,Potency,[1],inactive
same,Potency,[2],inactive
same,Potency,[7],18.7 µM (active)
same,activity (max response),[9],-5.09%
same,Potency,[10],inactive
CC(=O)N1CCN(c2ccc(OCc3nn(C)c(C)c3-c3cccc4c(CCCOc5cc(C)c(Cl)c(C)c5)c(C(=O)O)n(Cc5cccnc5)c34)cc2)CC1,Potency,[1],inactive
same,Potency,[2],inactive
same,Potency,[6],18.7 µM (active)
same,Potency,[7],20.9 µM (active)
O=C(CCCN1CCC(O)(c2ccc(Cl)cc2)CC1)c1ccc(F)cc1,Potency,[1],inactive
same,Potency,[11],inactive
same,Potency,[3],inactive
same,Potency,[4],inactive
same,Potency,[8],inactive
same,Potency,[5],inactive
same,Potency,[6],inactive
same,Potency,[7],inactive
